High-throughput results (PubChem)
hcDAF-12 act: H. contortus DAF-12 nuclear receptor activators, primary screen, cell-based, luminescence, HEK293, lit1-tk-luc reporter | 370,000 compounds, 1.4% hits | AID 652067, 2013 | HEK293 hcDAF-12 lit1-tk-luc reporter; 0% DMSO, 100% Δ7-dafachronic acid | activation, % at 6.8 µM;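 active = activation above the mean of all tested compounds plus 3 SD, cut at about 5.5% in these data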;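 also: 100% = response to 3 µM Δ7-dafachronic acid high control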
DAX1 inh-1: DAX1 (NR0B1) inhibitors, primary screen, cell-based, HEK293, Gal4-DAX1, luciferase luminescence; Nuclear receptor subfamily 0 group B member 1 (Homo sapiens), P51843; HEK293 Gal4-DAX1 luciferase reporter; inhibition, % at 6.75 µM; 340,000 compounds, 0.99% hits;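 active = inhibition above the mean over all tested compounds plus 3 SD, cut at about 4.2% in these data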;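 also: 0% = DAX1-transfected cells with DMSO and 100% = empty-vector control cells with DMSO; inhibition shows as a rise in luminescence from relieved DAX1 repression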
Target sequence (P51843 207-470 limits assumed): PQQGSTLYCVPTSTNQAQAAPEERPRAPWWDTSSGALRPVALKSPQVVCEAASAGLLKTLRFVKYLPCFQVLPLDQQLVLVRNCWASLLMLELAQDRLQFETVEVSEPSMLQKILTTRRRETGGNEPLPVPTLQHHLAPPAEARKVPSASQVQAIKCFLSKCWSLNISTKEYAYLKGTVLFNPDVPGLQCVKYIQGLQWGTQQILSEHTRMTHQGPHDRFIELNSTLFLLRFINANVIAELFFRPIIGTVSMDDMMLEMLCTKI
ssDAF-12 act: S. stercoralis DAF-12 nuclear receptor activators, primary screen, cell-based, luminescence, HEK293, GRIP1 co-expression, lit1-tk-luc; Nuclear hormone receptor DAF-12 (Strongyloides stercoralis); AID 652126, 2013; 370,000 compounds, 1% hits; activation, % at 6.8 µM; HEK293 ssDAF-12/GRIP1 lit1-tk-luc reporter; % of 3 µM dafachronic acid response;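 active = activation above the mean over all tested compounds plus 3 SD, cut at about 0.9% in these data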;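 also: 0% = DMSO-only wells and 100% = 3 µM delta7-dafachronic acid wells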
hgDAF-12 ag: H. glycines DAF-12 receptor agonists, primary screen, cell-based, luminescence, HEK293, GAL4 fusion, UAS-luciferase; activation, % at 6.8 µM; HEK293 GAL4-hgDAF12 UAS-luciferase reporter, agonist luminescence; normalized to butyrate control; 370,000 compounds, 1.8% hits;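 active = activation above a cutoff set at the mean of all screened compounds plus 3 SD, cut at about 10% in these data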;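 also: 0% = DMSO wells and 100% = sodium butyrate wells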
DAX1 inh-2: DAX1 (NR0B1) inhibitors on StAR promoter, primary screen, cell-based, luminescence, SF-1 (NR5A1), full-length DAX-1; HEK293T StAR-luciferase reporter, SF-1/DAX-1 repression relief; inhibition, % at 6.8 µM; 370,000 compounds, 1.1% hits;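 active = inhibition above the mean over all tested compounds plus 3 SD, cut at about 3.6% in these data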;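 also: 0% = DAX-1 cells with DMSO and 100% = cells lacking DAX-1 with DMSO; higher inhibition means more luminescence from relief of DAX-1 repression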
Active calls of the source: *; . = no result given; ! = not confirmed by another sample. An excerpt weighted towards active compounds, which were near 4.1% of everything screened.

SMILES	hcDAF-12 act	DAX1 inh-1	ssDAF-12 act	hgDAF-12 ag	DAX1 inh-2
CCC[C@H]1[C@@H](OC(=O)NCc2ccccc2)CC[C@@]23CCCN2C(=O)CCC[C@@H]13	0	.	-2	1	.
N#Cc1ccccc1Sc1ccccc1C(=O)NCC(c1ccco1)N1CCCCC1 (stereo unspecified)	-1	-1	-1	-2	-1
Cc1cc2nc(/C=C/c3cccnc3)[nH]c2cc1C	6.4*	0	1.7*	7	4.0*
C=CCN1C(=O)[C@@H](CC(=O)NCCCOCCCC)[C@]2(C(=O)OC)CCCCC=C12	1	.	-2	1	-1
Nn1c(Nc2ccccc2)nc2ccccc21	1	4.4*	0	8	1
COC(=O)CNC(=O)CCc1nnc(C2(c3ccc(Cl)cc3)CCC2)o1	2	4.4*	-1	2	1
Clc1ccc2nc(-c3cccc(Br)c3)c(Cc3ccsc3)n2c1	1	.	0	10	4
CC(=O)c1cnc(Nc2cccc(Cl)c2Cl)s1	2	3	0	13*	2
COc1cc(C2NC(=S)NC(C)=C2C(=O)Nc2ccc(C)cc2)ccc1O (stereo unspecified)	3	2	0	11*	2
CCCc1nc2ccc(C)cn2c1Cc1cccc(Cl)c1	5.6*	.	1.6*	8	1
O=C(Nc1ncc([N+](=O)[O-])s1)c1cccs1	4	-1	0	9	4.3*!
C/C(=N/NC(=O)c1ccccn1)c1ccc(O)cc1	3	4.6*	0	13*	5.1*
O=P(Cc1ccncc1)(c1ccccc1)c1ccccc1	1	5.9*	0	-2	0
CCCc1cc(C(=O)Nc2ccc(F)cc2F)no1	1	2	0	13*	1
CCOC(=O)C1=NN(c2cccc(Cl)c2)C2=NC(C)=C(C(=O)OC)C(c3cccs3)N12 (stereo unspecified)	1	5.6*	-2	2	0
O=C(OCc1cn(Cc2cccc(F)c2F)nn1)N1CCCC1	0	.	-1	-1	0
C=CCOC(=O)C(CO)NC(=O)CCCC(=O)O (stereo unspecified)	-2	.	-1	7	0
Cc1c2cnccc2c(C)c2c1oc1ccccc12	2	2	-1	11*	1
CCC(=O)Nc1ccc2c(c1)C(=O)N(C)[C@@H]1CC[C@@H](CC(=O)OC)O[C@H]1CO2	-2	.	-1	3	0
CC(=O)Nc1ccc(NC(=O)C2CCCN2C(=O)Nc2ccccc2[N+](=O)[O-])cc1 (stereo unspecified)	-2	0	-1	-2	0
CCN(CC)C(=S)SCC(=O)Nc1ccc(F)cc1	-2	0	-1	-2	-1
COc1cc(C(=O)Nc2ccc3c(c2)ncn3C(C)(C)C)cc(OC)c1OC	-2	-1	-1	-2	0
c1ccc(-c2noc(C34CC5CC(CC(C5)C3)C4)n2)cc1	0	-1	-1	0	0
O=c1[nH]nc(-c2ccc(F)cc2)cc1-c1ccccc1	-2	-1	-2	-3	0
CCN(C[C@@H]1[C@@H](c2ccccc2)[C@H](CO)N1S(C)(=O)=O)C(=O)C1CCC1	1	.	-1	5	1
SMILES	hcDAF-12 act	DAX1 inh-1	ssDAF-12 act	hgDAF-12 ag	DAX1 inh-2
COCCNC(=O)C1CC(c2ccccc2[N+](=O)[O-])=NO1 (stereo unspecified)	-1	2	-1	1	0
NC(=O)c1ccc(-c2noc(-c3cccc(Cl)c3)n2)cc1	-1	1	0	5	0
CC(=O)Nc1ccc(/C=N/Nc2nncc3ccccc23)cc1	3	5.0*	0	9	1
Cc1cc(C)c(C(=O)CN2C(=O)NC3(CCCCC3)C2=O)cc1C	6.2*	0	-1	1	1
C#CCNC(=O)C[C@H]1C[C@@]2(C(=O)OC)C(=C[C@H](C3CCCC3)O[C@@H]2C)N(CCCCCCCC)C1=O	1	.	0	-2	-1
Cc1ccc(NS(=O)(=O)c2ccc(Br)s2)nc1	-1	2	1.3*	-3	0
CCOC(=O)C1=NOC(C(=O)NCCO)(C(=O)C2CC2)C1 (stereo unspecified)	-2	.	-1	1	-1
COc1cccc2nc3c(C(=O)NCCN(C)C)cccc3cc12	1	-2	0	-5	-5
Cc1ccc(S(=O)(=O)Cc2ccc(C(=O)N3CCN(c4ccccn4)CC3)o2)cc1	-1	4.7*	-2	0	0
CCc1cc(C(=O)NNC(=S)Nc2ccccc2C)cs1	2	2	0	12*	3.6*
CCc1cc2c(=O)c(-c3cscn3)coc2cc1O	5.7*	0	1.0*	11*	1
COc1cc(O)c(C(C)=O)c(CC(=O)O)c1	-1	-1	0.9*	-3	0
Cc1ccc(-n2c(SCC(=O)c3ccccc3Br)nnc2-c2ccncc2)cc1	-2	.	-1	-1	0
COC(=O)Nc1ccc(C)c(NC(=O)OC)c1	6.4*	-1	-1	0	0
CSc1c(N(C)C)c(=O)c1=S	0	.	-1	-1	0
CC(=O)CC[C@H]1CC[C@]2(CCCN(C(=O)C3CCCC3)C2)O1	4	.	-1	2	0
COc1ccc(C)cc1Nc1n[n+](-c2ccccc2)c(-c2ccc(SC)cc2)s1	2	4	0	12*	0
COc1ccc(CN2C/C(=C/c3ccccc3)N3C(=O)C[C@@H](c4ccc5ccccc5c4)N=C23)c(OC)c1	-3	.	-2	2	-1
COc1ccc2c(=O)c(Oc3ccc(C(=O)O)cc3)c(C(F)(F)F)oc2c1	3	-2	0.9*	10	4.2*
Cc1cccc(Cc2nnc(CCC(=O)N3CCCCC3c3nccs3)o2)c1 (stereo unspecified)	-1	0	-1	-1	0
CCOC(=O)[C@]12CCCC=C1N(Cc1ccccc1)C(=O)[C@H](CC(=O)NCc1ccccc1)C2	0	.	-1	0	0
Nc1c(C(=O)c2cccs2)oc2ccccc12	6.1*	1	0	7	1
CC(=O)c1c(C)[nH]c(C(=O)CN2C(=O)NC3(CCCCC3)C2=O)c1C	-2	0	-1	0	4.1*
COCCCNC(=O)CNC(=S)N(Cc1ccc(F)cc1)C1CCCCC1	4	0	1.2*	2	1
